# Screens from PubChem.
# Sfp PPTase inh = inhibitors of Bacillus subtilis Sfp phosphopantetheinyl transferase | Q9F4F7 | Biochemical Sfp PPTase activity, qHTS | Potency, µM, inactives show largest response in the series, negative = inhibition, most hits filed as inhibitors | 3.5% of 310,000 active | AID 1490;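 note: the enzyme is Sfp with the accession as filed and its product quenches rhodamine fluorescence; 0% = enzyme reaction without inhibitor and -100% = no enzyme wells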
#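 With Hepes-Na pH 7.6 buffer containing 10 mM MgCl2, Sfp (15 nM) modified BHQ-2-YbbR (12.5 uM) using rhodamine-CoA (5 uM). Two reads 30 minutes apart at 525/598 nm yielded each well's rate.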
# ClpP mod = qHTS Assay for Activators of ClpP. purified B. subtilis ClpP, FRET peptide cleavage, 20 min. 1.9% of 340,000 active. Potency, µM (highest dose often 57.5 µM), without a hit: at the highest dose activity change, negative = active; active = well fitted falling curve with a large enough effect; inconclusive = small, poorly fitted or top-dose-only effect; inactive = no such curve, though single readings can be large or run the other way; note: the source files actives as falling curves though it sought activators and does not explain the sign; nearly all actives have a fitted effect of over 65% in size
# Target sequence (P80244 whole entry, looked up): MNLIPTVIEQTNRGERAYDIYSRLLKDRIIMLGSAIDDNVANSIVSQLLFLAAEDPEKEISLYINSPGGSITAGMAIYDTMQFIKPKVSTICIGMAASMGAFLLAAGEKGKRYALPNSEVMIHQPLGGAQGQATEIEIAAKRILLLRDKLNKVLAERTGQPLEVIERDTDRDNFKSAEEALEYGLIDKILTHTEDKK
#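 ClpP 10 microg/mL final, pH 8 Tris/KCl buffer with BSA, glycerol, Tween-20; compound pinned in; FRET-FV substrate; RT 20 min; Ex320/Em430; ΔFRET vs ADEP 5.8 microM, DMSO, no enzyme.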
# PINK1 expr mod = PINK1 expression modulation; PINK1 immunofluorescence, high-content cytometry, 24 h; Potency, µM (doses to about 76.6 µM), without a hit: top-dose activation (PINK1 increase), most hits filed as activators; 0.2% of 410,000 active; active = well fitted activation curve with a large enough effect; inconclusive = small, poorly fitted or top-dose-only effect; cell line not stated here; note: % of control where 0% means no effect; nearly all actives have a fitted effect of over 65% in size
#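 Decision-based qHTS: stable cells, 24 h exposure to five compound concentrations, CCCP as control. Fixed cells stained for PINK1 plus nuclear, mitochondrial and cell markers, cytometer read.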
# Gal4-VP16 FLuc = inhibits Gal4-VP16 luciferase reporter, ROR gamma counter-screen; Drosophila S2 Gal4-VP16 UAS-luciferase, luminescence, 20 h; Potency, µM (top dose mostly 53.6 µM), inactives show at the highest dose activity, negative = inhibition, actives largely listed as inhibitors; 3.5% of 310,000 active;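 note: Gal4-VP16 expression switched on by copper sulfate through the metallothionein promoter; % is set by controls: 0 for no effect and ±100 for the full control effect; nearly all actives have a fitted effect of over 50% in size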
# RORgamma inh = inhibitors of mouse ROR gamma transcriptional activity. 5.4% of 310,000 active. AID 2551. Drosophila S2 Gal4-RORgamma UAS-luciferase reporter, 20 h. P51450. Potency, µM (top dose mostly 53.6 µM), for the others: top-dose activity change, negative = inhibition, actives largely listed as inhibitors; note: % is set by controls: 0 for no effect and ±100 for the full control effect; nearly all actives have a fitted effect of over 60% in size
# Target sequence (P51450 whole entry, looked up, the tested form may be a part): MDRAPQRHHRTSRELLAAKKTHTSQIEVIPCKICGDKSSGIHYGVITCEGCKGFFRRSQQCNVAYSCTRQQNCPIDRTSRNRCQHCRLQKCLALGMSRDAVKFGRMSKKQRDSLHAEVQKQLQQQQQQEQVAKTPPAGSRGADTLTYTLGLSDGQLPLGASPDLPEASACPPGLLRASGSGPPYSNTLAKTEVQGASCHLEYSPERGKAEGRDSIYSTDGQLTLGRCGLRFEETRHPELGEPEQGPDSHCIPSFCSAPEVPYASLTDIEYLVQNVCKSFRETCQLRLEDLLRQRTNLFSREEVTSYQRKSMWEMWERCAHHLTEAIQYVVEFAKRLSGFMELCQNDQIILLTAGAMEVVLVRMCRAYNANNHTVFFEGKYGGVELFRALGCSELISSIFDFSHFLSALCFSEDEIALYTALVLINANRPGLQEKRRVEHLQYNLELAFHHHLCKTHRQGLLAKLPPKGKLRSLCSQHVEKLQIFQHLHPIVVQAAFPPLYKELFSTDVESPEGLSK
#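 Drosophila S2 cells stably expressing Gal4-DBD/mouse RORγ fusion under metallothionein promoter plus UAS-luciferase; compound 1 h, then 700 uM CuSO4 induction for 20 h at ambient temperature; inhibition read as reduced luminescence.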
# Epigenetic derep = derepresses silenced GFP reporter in murine cells; 0.2% of 280,000 active; AID 1865; murine LDR cells, GFP reporter derepression, 30 h; Potency, µM (top dose mostly 53.9 µM), inactives show at the top dose GFP activation, most hits filed as activators; note: % of control where 0% means no effect; nearly all actives have a fitted effect of over 60% in size
#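 GFP-positive cell count by laser-scanning cytometry (objects 20–120 um) after 30 h, 37 C compound exposure of murine LDR cells; reporter is CMV-GFP integrated at a silenced locus, inducible by HDAC or DNMT inhibitors.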
# * marks the source's active call; other numbers are inactive results; ? = inconclusive; · = no result shown; [ ] = dose if it differs, or a comment. An excerpt weighted towards active compounds, which were near 8.1% of everything screened. Unless noted, calls come from the whole dose curve; as a rule, active = well fitted curve in the direction sought with a large enough effect; inconclusive = small, poorly fitted or top-dose-only effect, or another doubt; inactive = no such curve, though single readings can be large; an effect the other way counts as inactive or inconclusive. Potency is the fitted concentration of half-maximal effect.
SMILES,Sfp PPTase inh,ClpP mod,PINK1 expr mod,Gal4-VP16 FLuc,RORgamma inh,Epigenetic derep
CC(C)(C)OC(=O)CNC(=O)c1[nH]cnc1C(=O)Nc1ccc(Cl)cc1,16.0%,2.6%,3.9%,12.6µM*,4.47µM*,-1.2%
COc1ccc(OC)c(CCNC(=O)c2cc3c(=O)n(C)c4ccccc4c3n2C)c1,·,-18.9%,0.4%,·,·,0.0%
CCc1ccc(-c2nc(SCC(=O)NCC3CCCO3)c(-c3ccc(F)cc3)[nH]2)cc1 (stereo not drawn),·,?,0.6%,·,·,3.1%
FC(F)(F)c1nnc2sc(-c3cccs3)nn12,6.1%,28.2µM*,-2.5%,27.6%,-35.2%,0.0%
CCOC(=O)c1c(C)c(C(=O)NCc2ccc3c(c2)OCO3)c(C)n1CC,-6.1%,0.3%,10.6%,-7.5%,-33.0%,0.5%
C=C(Cl)COc1ccc2c(CCCC)cc(=O)oc2c1,-21.2%,28.2µM*,0.5%,12.6%,12.0%,-1.0%
CCc1ccc(Cc2cnc(NC(=O)c3ccc4c(c3)CC(c3ccccc3)OC4=O)s2)cc1 (stereo not drawn),·,-3.3%,-0.5%,·,·,5.6%
COc1ccc(-c2cc(C(=O)N3CCN(c4ccccc4F)CC3)c3ccccc3n2)c(OC)c1,10.7%,28.2µM*,1.9%,·,·,·
Cc1nn(C)c(Cl)c1S(=O)(=O)N(Cc1ccco1)c1ncnc2nc[nH]c12,·,-2.4%,-0.6%,·,·,·
Cc1nc(N)sc1-c1csc(Nc2ccc(Cl)cn2)n1,20µM*,-6.7%,2.8%[38.3 µM],?,?,0.0%
Cc1cc(F)ccc1S(=O)(=O)Nc1ccc2oc3c(c2c1)CC(C)CC3 (stereo not drawn),·,-5.7%,6.6%,·,·,0.0%
c1ccc(-c2cn3nc(-c4ccccc4)c(-c4ccccc4)nc3n2)cc1,11.6%,-2.5%,-0.7%,-3.0%,22.4µM*,-1.1%
COc1ccc(C2CC(c3cccs3)=NN2C(=O)CSc2nc3ccccc3s2)cc1 (stereo not drawn),12.9%,?,-1.6%,?,?,2.3%
CCOc1ccccc1N1C(=O)CC(Nc2ccc(N3CCOCC3)cc2)C1=O (stereo not drawn),-12.8%,0.3%,4.2%[38.3 µM],?,-8.1%,-1.6%
O=C(O)c1ccc(S(=O)(=O)c2ccc3c(c2)C(=O)N(NC(=O)c2ccc(O)cc2)C3=O)cc1,17.1%,·,-0.3%,10µM*,6.31µM*,-2.0%
COc1c(O)c(O)cc2c1oc1c3cc(C)ccc3oc(=O)c21,79.4µM*,·,·,-19.9%,?,?
Cc1c(CCO)sc[n+]1CCc1ccccc1,·,-0.8%,·,·,·,·
COc1cc(/C=C/C(=O)Nc2cc(S(=O)(=O)N3CCOCC3)ccc2N2CCCC2)cc(OC)c1OC,28.2µM*,·,4.7%,5.9%,-14.1%,1.1%
CNC(=S)N/N=C(\C)c1cccc(C(F)(F)F)c1,-12.3%,0.8%,-0.4%,3.55µM*,1.12µM*,-0.3%
O=C(Cn1nc(-c2ccco2)ccc1=O)Nc1cc(Cl)ccc1Cl,44.7µM*,?,-1.4%,-4.6%,11.5%,·
COc1ccc(C(=O)NCCSc2ccccc2)cc1,2.7%,1.1%,2.0%,?,11.2µM*,-0.9%
O=C(/C=C\c1ccccc1)NC1CC(=O)N(c2ccccc2)C1 (stereo not drawn),·,-1.1%,1.4%,·,·,2.0%
COc1ccccc1CNC(=O)CSc1nc2nc(C)c(Cc3ccccc3C)c(C)n2n1,·,0.0%,-0.7%,·,·,0.0%
Cn1nnc(NC(=S)NC(=O)c2ccc(-c3ccc(Br)cc3)o2)n1,-15.3%,·,-0.4%,5.01µM*,0.708µM*,-0.2%
COc1cccc(CN2C(=O)c3ccccc3C2C(=O)NCCc2ccccc2)c1 (stereo not drawn),·,0.6%,2.5%,·,·,-0.7%
SMILES,Sfp PPTase inh,ClpP mod,PINK1 expr mod,Gal4-VP16 FLuc,RORgamma inh,Epigenetic derep
O=C(O)c1ccc2cc[nH]c2c1,15.6%,15.8µM*,1.0%,0.6%,1.0%,-1.2%
O=C(NCCc1nc2ccccc2[nH]1)c1ccc(Br)o1,27.2%,·,2.9%,-14.8%,-12.1%,·
COc1ccc(NC(=O)C(C)N2Cc3ccccc3C2=O)cc1OC (stereo not drawn),·,-1.7%,-0.7%,·,·,-0.4%
COc1ccc(NC(=O)c2cc(C)on2)cc1OC,14.7%,0.3%,12.6µM*,9.0%,-5.0%,0.0%
Cc1cc(C)c(NC(=O)CN2c3ccccc3S(=O)(=O)c3ccccc32)c(C)c1,·,4.4%,0.5%,·,·,2.9%
O=c1c2ccccc2nc(SCc2nnc(-c3ccccc3Br)o2)n1-c1ccccc1,8.9%,-3.2%,-4.0%[38.3 µM],0.6%,-36.5%,0.0%
N=C1SC(c2ccccc2)C(=O)N1c1ncc(Cc2ccccc2)s1 (stereo not drawn),-2.1%,-2.9%,6.2%,7.94µM*,7.08µM*,0.0%
O=C(CSc1nc2c([nH]c3ccccc32)c(=O)n1-c1cccc(C(F)(F)F)c1)N1CCCC1,·,-4.5%,-2.1%,·,·,0.0%
O=C(CSc1nc(-c2ccccc2)nc2c1Cc1ccccc1O2)Nc1ccc(C(=O)O)cc1,79.4µM*,·,1.7%,-4.1%,4.4%,1.1%
COCC(=O)N(Cc1cc2cc(OC)ccc2[nH]c1=O)c1ccc(C)cc1,4.7%,25.1µM*,-0.8%,-2.8%,13.0%,-1.0%
O=[N+]([O-])c1c(Nc2ccccc2O)cc(Cl)c2nonc12,-63.6%,·,-2.0%,2.82µM*,3.55µM*,·
CSc1ccc(CCNC(=O)c2ccc(-c3nc(COc4ccc(C)cc4)c(C)o3)cc2)cc1,·,-0.1%,0.8%,·,·,-5.7%
CC1CN(C2=NC(=O)/C(=C3/C(=O)N(Cc4ccc(F)cc4)c4ccccc43)S2)CC(C)O1 (stereo not drawn),39.8µM*,0.6%,1.4%,0.2%,23.4%,0.9%
CC(=O)c1ccc(N2CCN(c3ncnc4c3cnn4-c3cc(Cl)ccc3C)CC2)cc1,·,-11.6%,11.0%,·,·,3.8%
COCCn1c(C)cc(C(=O)CSc2nc3nc(C)cc(C)n3n2)c1C,-5.2%,-1.2%,0.4%,3.5%,30.0%,0.0%
O=C(c1cccc(Cl)c1)N(Cc1ccco1)Cc1ccccc1Cl,·,-7.9%,3.8%,·,·,5.6%
CC1Cc2ccccc2N1C(=S)Nc1ccc(S(N)(=O)=O)cc1 (stereo not drawn),-7.2%,-3.0%,-1.1%,10.4%,27.8%,-3.8%
CC1=C(C(=O)Nc2ccc(F)cc2)C(c2ccc(N(C)C)cc2)NC(=O)N1 (stereo not drawn),·,1.8%,2.3%,·,·,-3.7%
CC(C)CCc1c(O)nc(SCC(C)C)[nH]c1=O,10.5%,31.6µM*,-0.2%,1.2%,10.3%,2.6%
CCOc1cc(Cn2c(-c3ccc(O)c(OCC)c3)nc3ccccc32)ccc1O,·,10µM*,-1.3%,·,·,7.8%
O=[N+]([O-])c1ccc(N/N=C/c2cn(Cc3ccc(F)cc3)c3ccccc23)nc1,?,-1.3%,2.6%,6.31µM*,?,10.3%
CC(=O)N1CCc2cc(Br)cc(S(=O)(=O)NCCc3ccc(Cl)cc3)c21,·,-13.0%,0.9%,·,·,-3.5%
